High-throughput results deposited in PubChem by several laboratories.
Hits are enriched below; roughly 9.6% of the tested compounds scored in any of these assays.
HCT116 bCat-KO = primary screen for growth suppressors in beta-catenin knockout HCT116 cells (colon tumor, human); HCT116 beta-catenin knockout viability, CellTiter-Glo, 60 h; hits give low values; viability, % at 10 µM; 140,000 tested, 1.5% active;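 active = viability at or under a set limit, the compound median less 4 SD, cut at about 6% in these data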
INS promoter inh = inhibitors of insulin promoter-driven GFP, primary screen, imaging, TRM-6 cells (human fetal islet line), eGFP reporter, cell count; reporter expression induced with tamoxifen; inhibition, % at 2 µM; 130,000 tested, 0.9% active;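 active = inhibition above the mean plus 3 SD, with well images judged a real hit on visual review, cut at about 60% in these data, passing the limit was not always enough; inconclusive = inhibition over the cutoff but images rejected on review; inactive = inhibition not above the cutoff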
Autophagy mod = autophagy modulators in MEF cells, primary screen, imaging, high-content, MEF GFP-LC3 | MEF GFP-LC3 puncta imaging; test concentration mostly 10 µM | calls only at 10 µM (by protocol) | 190,000 tested, 0.98% active;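 active = percentage of spot-positive cells more than 3 SD above its plate mean, without a fluorescence outlier flag or 80% toxicity; inconclusive = no clear call, values can overlap the other calls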
Lmaj promast = Leishmania major promastigote growth inhibition, primary screen; inhibition, % at 10 µM; 200,000 tested, 9% active; Leishmania major promastigotes, resazurin fluorescence viability; in the data active = inhibition above about 50%;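 also: promastigotes grown with compound for 44 hours at 28 °C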
HCT116 PTEN-null = growth suppression of PTEN-null HCT116, primary screen, cell-based, CellTiter-Glo. AID 827, 2007. HCT116 PTEN-null viability, 60 h; hits give low values. 140,000 tested, 1.2% active. viability, % at 10 µM;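 active = viability at or below a set limit, 4 SD under the median of all tested compounds, cut at about 3.7% in these data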;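 also: PTEN knockout HCT116 line with beta catenin targeted HCT116 as companion control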
Ins promoter up = insulin promoter activators in MIN6 cells, imaging, high-content screening, mouse beta cells | MIN6 insulin promoter-GFP reporter; hits give high values | z-score at 5 µM | 190,000 tested, 0.3% active;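 active = z-score above 3 at 5 µM with at least 500 cells counted in the well; inconclusive = wells under 500 cells, flagged as cytotoxic or low count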
Numbers stand for hits.

What do the screens show for `C=CCc1ccc(OCCCOc2ccc(C)cc2OC)c(OC)c1`?
HCT116 bCat-KO: inactive; INS promoter inh: inactive; Autophagy mod: inactive; Lmaj promast: inactive; HCT116 PTEN-null: inactive; Ins promoter up: inactive

How did CC(=O)Nc1ccc(S(=O)(=O)NCC2CCC(C(=O)NCc3ccccc3)CC2)cc1 (centres undefined) do in these assays?
INS promoter inh: inactive; Autophagy mod: inactive; Lmaj promast: inactive; Ins promoter up: inactive

Results for CCc1nc(N2CCN(C(=O)c3ccco3)CC2)c2oc3ccccc3c2n1 ?
HCT116 bCat-KO: inactive; Autophagy mod: inactive; Lmaj promast: 82.7; HCT116 PTEN-null: inactive; Ins promoter up: inactive

What do the screens show for `CC(C)CN1C(=S)SC(C)(C)C1n1oc(=O)n(-c2ccccc2)c1=O` (centres undefined)?
HCT116 bCat-KO: inactive; Autophagy mod: inactive; Lmaj promast: inactive; HCT116 PTEN-null: inactive

What do the screens show for `CCn1ncc(/C=N\NC(=O)c2csc3ccccc23)c1C`?
HCT116 bCat-KO: inactive; Autophagy mod: inactive; Lmaj promast: 62; HCT116 PTEN-null: inactive; Ins promoter up: inactive

How did Cc1cccc(-n2c(SCc3cc(=O)n4c(C)cccc4n3)nc3[nH]ncc3c2=O)c1 do in these assays?
HCT116 bCat-KO: inactive; INS promoter inh: inactive; Autophagy mod: inactive; Lmaj promast: 96.5; HCT116 PTEN-null: inactive; Ins promoter up: inactive

What do the screens show for `CC(C)CCN1CCN(Cc2cccc(-n3cccn3)c2)CC1CCO` (centres undefined)?
Autophagy mod: inactive; Lmaj promast: 83.2; Ins promoter up: inactive

How did COc1cc(NC(C)=O)ccc1-c1cc2ccccc2oc1=O do in these assays?
INS promoter inh: inactive; Autophagy mod: inactive; Lmaj promast: inactive; Ins promoter up: inactive

How did Cc1cnc(NC(=O)CN2CCN(c3ccccn3)CC2)s1 do in these assays?
HCT116 bCat-KO: inactive; INS promoter inh: inactive; Autophagy mod: inactive; Lmaj promast: inactive; HCT116 PTEN-null: inactive; Ins promoter up: 3.14

What do the screens show for `Nc1ncnc2nc(SCCOc3ccc(Cl)cc3)[nH]c12`?
HCT116 bCat-KO: inactive; INS promoter inh: inactive; Autophagy mod: inactive; Lmaj promast: 55.3; HCT116 PTEN-null: inactive; Ins promoter up: inconclusive

How did ONC=Nc1cccc2nonc12 do in these assays?
HCT116 bCat-KO: inactive; Autophagy mod: inactive; Lmaj promast: inactive; HCT116 PTEN-null: inactive; Ins promoter up: inactive

How did CCOP(=O)(C1=C(O)C(=O)C(C(C)(C)C)=CC1=O)c1ccccc1 (centres undefined) do in these assays?
INS promoter inh: 66.7; Autophagy mod: inactive; Lmaj promast: inactive; Ins promoter up: inactive

What do the screens show for `Cc1onc(-c2ccccc2Cl)c1C(=O)N1CCN(c2nc3ccccc3s2)CC1`?
HCT116 bCat-KO: inactive; INS promoter inh: inactive; Autophagy mod: inactive; Lmaj promast: 50.6; HCT116 PTEN-null: inactive; Ins promoter up: inactive

What do the screens show for `O=c1c2c(-c3ccccc3)csc2nc2c3ccccc3c(NCCN3CCOCC3)nn12`?
INS promoter inh: inactive; Autophagy mod: active; Lmaj promast: 100.5; Ins promoter up: inactive

Results for C=CCNc1nc(-c2ccccc2)nc(-n2ccnc2)n1 ?
HCT116 bCat-KO: inactive; Autophagy mod: inactive; Lmaj promast: inactive; HCT116 PTEN-null: inactive; Ins promoter up: inactive

How did CCOC(=O)c1ccc(NC(=O)c2ccc(NC(=O)c3ccccc3)cc2)cc1 do in these assays?
HCT116 bCat-KO: inactive; INS promoter inh: inactive; Autophagy mod: inactive; Lmaj promast: inactive; HCT116 PTEN-null: inactive; Ins promoter up: inactive

What do the screens show for `O=c1oc2c(CN3CCOCC3)c(O)ccc2c2ccccc12`?
HCT116 bCat-KO: inactive; INS promoter inh: inactive; Autophagy mod: inactive; Lmaj promast: inactive; HCT116 PTEN-null: inactive; Ins promoter up: inactive

What do the screens show for `O=C(Nc1ncc(Cc2ccccc2Cl)s1)C1=NCCN1`?
HCT116 bCat-KO: inactive; INS promoter inh: inactive; Autophagy mod: inactive; Lmaj promast: 72.8; HCT116 PTEN-null: inactive; Ins promoter up: inactive

How did Cc1ccc(Cl)cc1N1CCN(C(=O)Cc2ccc(-n3c(=O)[nH]c4ccsc4c3=O)cc2)CC1 do in these assays?
HCT116 bCat-KO: inactive; INS promoter inh: inactive; Autophagy mod: inactive; Lmaj promast: 57; HCT116 PTEN-null: inactive; Ins promoter up: inactive

What do the screens show for `Fc1ccc(/C=N/Nc2ccccn2)cc1`?
HCT116 bCat-KO: inactive; INS promoter inh: inactive; Autophagy mod: inactive; Lmaj promast: 69; HCT116 PTEN-null: inactive; Ins promoter up: inactive

Results for COCc1cc(=O)[nH]c(Nc2nc3ccccc3o2)n1 ?
HCT116 bCat-KO: inactive; Autophagy mod: inactive; Lmaj promast: 99; HCT116 PTEN-null: inactive; Ins promoter up: inactive

How did CCc1cccc(OCCCCNCCOC)c1 do in these assays?
HCT116 bCat-KO: inactive; INS promoter inh: inactive; Autophagy mod: inactive; Lmaj promast: 90.4; HCT116 PTEN-null: inactive; Ins promoter up: inactive

Results for Cc1cc(C)n(-c2nc(SCCN(C)C)c3c4c(sc3n2)CCCC4)n1 ?
HCT116 bCat-KO: 3.0; INS promoter inh: inactive; Autophagy mod: inactive; Lmaj promast: 100; HCT116 PTEN-null: 2.0; Ins promoter up: inactive

Results for CCN(Cc1ccccc1)CC(O)COc1ccccc1 (centres undefined) ?
HCT116 bCat-KO: inactive; INS promoter inh: inactive; Autophagy mod: inactive; Lmaj promast: inactive; HCT116 PTEN-null: inactive

How did N#Cc1cccc(OCC(=O)NC(=O)NCc2ccccc2)c1 do in these assays?
INS promoter inh: inactive; Autophagy mod: inactive; Lmaj promast: inactive; Ins promoter up: inactive

Results for Cc1cc(C)c(OCCCCNCc2ccccc2)c(Cl)c1 ?
HCT116 bCat-KO: inactive; INS promoter inh: inactive; Autophagy mod: inactive; Lmaj promast: 97; HCT116 PTEN-null: inactive; Ins promoter up: inactive

How did CCOc1ccccc1NC(=O)Cn1c(C)cc(COC)c(C#N)c1=O do in these assays?
HCT116 bCat-KO: inactive; INS promoter inh: inactive; Autophagy mod: inactive; Lmaj promast: inactive; HCT116 PTEN-null: inactive; Ins promoter up: inactive

How did O=C(O)c1cccc2c1C(=O)c1ccccc1-2 do in these assays?
Ins promoter up: inactive

What do the screens show for `O=C(CSc1ncn[nH]1)c1ccccc1`?
HCT116 bCat-KO: inactive; Autophagy mod: inactive; Lmaj promast: inactive; HCT116 PTEN-null: inactive; Ins promoter up: inactive

Results for Cn1nnnc1SCC(=O)Nc1ccc(Oc2ccccc2)cc1 ?
HCT116 bCat-KO: inactive; INS promoter inh: inactive; Autophagy mod: inactive; Lmaj promast: 93; HCT116 PTEN-null: inactive

How did Cc1c(C(=O)Nc2ccc(Cl)cc2)c2ccccn2c1C(=O)c1ccc([N+](=O)[O-])cc1 do in these assays?
HCT116 bCat-KO: inactive; INS promoter inh: inactive; Autophagy mod: active; Lmaj promast: inactive; HCT116 PTEN-null: inactive; Ins promoter up: inactive
